Results filed as inconclusive are left out. Calls of active or inactive are those of the source. Unless noted, the call rests on the fitted dose curve; in most records, active means well fitted curve in the direction sought with a large enough effect in the repeat runs; inconclusive means weak or mixed curves; inactive means no such curve, though single readings can be large; an effect the other way counts as inactive or inconclusive.
Key:
[1] = qHTS assay for small molecule agonists of the p53 signaling pathway (AID 651631; calls by dose curve; further: nearly all actives have a fitted effect of over 15% in size)
In short: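 Readout was fluorescence from the LiveBLAzer FRET substrate, applied for 2 h at room temperature after 16 h compound exposure at 37 °C. Cells were the p53RE-bla HCT-116 line, with beta-lactamase driven by p53 response elements.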

[2] = qHTS assay for small molecules that induce genotoxicity in human embryonic kidney cells expressing luciferase-tagged ATAD5 (AID 651632); further: nearly all actives have a fitted effect of over 15% in size
In short: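 HEK293T cells carrying luciferase-tagged ATAD5 were given compound or DMSO vehicle and incubated 16 hr at 37C, 5% CO2. Luciferase activity was read after 30 min at room temperature with Amplite; a rise signals genotoxic stress.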

[3] = qHTS assay for small molecule agonists of the p53 signaling pathway - cell viability (AID 651633; calls by dose curve; further: series mostly up to about 83 µM; nearly all actives have a fitted effect of over 30% in size)
In short: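 Viability counter-read: CellTiter-Glo luminescence (30 min, room temperature) in the same p53RE-bla plates. These plates had been exposed to compounds for 16 h at 37 C.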

[4] = qHTS assay for small molecules that induce genotoxicity in human embryonic kidney cells expressing luciferase-tagged ATAD5 - cell viability (AID 651634; calls by dose curve; further: nearly all actives have a fitted effect of over 25% in size)
In short: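 HEK293T cells carrying luciferase-tagged ATAD5, 2,000 cells/well, exposed to compound for 15.5 hr at 37C. Viability read as live-cell protease activity by CellTiter-Fluor fluorescence after 30 min at 37C.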

[5] = qHTS assay for small molecule disruptors of the mitochondrial membrane potential - cell viability (AID 720634; calls by dose curve;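 further: human HepG2 liver cancer cells; series mostly up to about 83 µM; nearly all actives have a fitted effect of over 20% in size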)
In short: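 HepG2 cells, 2,000 per well, attached overnight, then treated 1 hr at 37 C, 5% CO2. Viability read as ATP by CellTiter-Glo luminescence after 30 min at room temperature. Read in the same wells as the m-MPI membrane-potential dye assay.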

[6] = qHTS assay to test for compound auto fluorescence at 590 nm (red) in HepG2 cells (AID 720674)
In short: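 Red autofluorescence (Ex/Em 540/590 nm, Rose Bengal sodium equivalents) was measured in HepG2 cells, 2,000 per well in MEM plus 10% FBS, plated overnight at 37 C. Readings were taken 1 hr after adding 23 nL compound or DMSO, at 37 C and 5% CO2.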

[7] = qHTS assay to test for compound auto fluorescence at 535 nm (green) in HepG2 cells (AID 720675)
[8] = qHTS assay to test for compound auto fluorescence at 460 nm (blue) in HEK293 cells (AID 720678)
In short: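 HEK293 cells (2,000/well, medium with 10% dialyzed FBS) attached 4-5 hr, then exposed to compound overnight at 37C, 5% CO2. Blue fluorescence read at 405/460 nm, with triamterene as reference fluorophore.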

[9] = qHTS assay to test for compound auto fluorescence at 590 nm (red) in HEK293 cells (AID 720679)
In short: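 HEK293 cells (2,000/well, 10% dialyzed FBS) attached 4-5 hr, then dosed with compound or DMSO and incubated overnight at 37C, 5% CO2. Red fluorescence read at 540/590 nm, Rose Bengal sodium as reference fluorophore.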

[10] = qHTS assay to test for compound auto fluorescence at 460 nm (blue) in HEK293 cell free culture (AID 720681)
In short: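 Blue fluorescence (Ex 405/Em 460 nm, triamterene-equivalent) was read immediately after pin transfer of compound or DMSO into medium (DMEM, 10% FBS) without cells.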

[11] = qHTS assay to test for compound auto fluorescence at 535 nm (green) in HEK293 cell free culture (AID 720682)
In short: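 Compounds were pin-transferred into cell-free DMEM with 10% FBS, and green fluorescence was read at excitation 485 nm and emission 535 nm. Intensities were expressed as fluorescein-equivalent values.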

[12] = qHTS assay to test for compound auto fluorescence at 590 nm (red) in HEK293 cell free culture (AID 720683)
In short: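 Red-channel autofluorescence of compounds in culture medium (DMEM, 10% FBS), no cells, measured at 540/590 nm. Rose Bengal sodium is the reference fluorophore for equivalence.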

[13] = qHTS assay to test for compound auto fluorescence at 590 nm (red) in HepG2 cell free culture (AID 720684)
In short: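 Plate contents were MEM with 10% FBS plus test compound or DMSO, no cells. Fluorescence was recorded with 540 nm excitation and 590 nm emission.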

[14] = qHTS assay to test for compound auto fluorescence at 460 nm (blue) in HepG2 cell free culture (AID 720685)
In short: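 Compound (23 nL) or DMSO pinned into cell-free MEM with 10% FBS; blue fluorescence read at 405/460 nm excitation/emission, expressed as auto-fluorescence equivalency to triamterene.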

[15] = qHTS assay to test for compound auto fluorescence at 460 nm (blue) in HepG2 cells (AID 720687)
In short: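 Blue-channel autofluorescence (Ex/Em 405/460 nm, triamterene-equivalent) was measured after 1 hr compound exposure at 37 C, 5% CO2. Cells were HepG2, plated overnight at 37 C in MEM plus 10% FBS.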

[16] = biological target: Glucocorticoid receptor (Homo sapiens) (UniProt P04150); experiment: qHTS assay to identify small molecule agonists of the glucocorticoid receptor (GR) signaling pathway (AID 720691; active means well fitted activation curve with a large enough effect in the signal ratio in the repeat runs, not every such curve was filed as active; the % refers to the signal ratio)
Glucocorticoid receptor (Homo sapiens), sequence (P04150 whole entry, looked up): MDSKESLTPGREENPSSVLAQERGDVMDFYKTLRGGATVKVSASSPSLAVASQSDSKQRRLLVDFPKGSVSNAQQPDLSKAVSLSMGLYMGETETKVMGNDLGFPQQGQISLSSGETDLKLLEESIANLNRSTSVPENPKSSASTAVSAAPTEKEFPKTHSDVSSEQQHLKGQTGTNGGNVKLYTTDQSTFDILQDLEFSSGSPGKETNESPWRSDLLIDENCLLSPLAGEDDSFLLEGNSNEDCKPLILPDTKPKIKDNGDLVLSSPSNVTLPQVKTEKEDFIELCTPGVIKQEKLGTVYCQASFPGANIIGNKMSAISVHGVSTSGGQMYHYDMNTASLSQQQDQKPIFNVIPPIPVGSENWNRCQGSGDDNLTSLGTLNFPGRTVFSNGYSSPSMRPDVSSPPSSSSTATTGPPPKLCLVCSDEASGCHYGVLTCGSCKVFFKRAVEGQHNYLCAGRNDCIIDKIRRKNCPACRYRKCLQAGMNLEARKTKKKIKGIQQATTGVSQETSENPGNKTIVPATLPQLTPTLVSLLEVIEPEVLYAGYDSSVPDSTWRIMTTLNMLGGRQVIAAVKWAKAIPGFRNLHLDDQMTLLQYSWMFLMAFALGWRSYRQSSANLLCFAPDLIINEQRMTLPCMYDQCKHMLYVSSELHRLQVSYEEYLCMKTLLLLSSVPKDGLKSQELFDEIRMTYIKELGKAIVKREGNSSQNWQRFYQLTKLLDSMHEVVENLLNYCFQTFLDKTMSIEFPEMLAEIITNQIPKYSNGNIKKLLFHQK
In short: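 GR-bla HeLa cells carrying a GRE-driven beta-lactamase reporter, exposed to compounds for 18 h at 37 C. Reporter activation read as fluorescence after 2 h with LiveBLAzer B/G FRET substrate at room temperature.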

[17] = qHTS assay to test for compound auto fluorescence at 535 nm (green) in HEK293 cells (AID 720680)
[18] = qHTS assay to test for compound auto fluorescence at 535 nm (green) in HepG2 cell free culture (AID 720686)
[19] = biological target: Glucocorticoid receptor (Homo sapiens) (UniProt P04150); experiment: qHTS assay to identify small molecule antagonists of the glucocorticoid receptor (GR) signaling pathway (AID 720692; active means well fitted inhibition curve with a large enough effect in the signal ratio in the repeat runs, not every such curve was filed as active; the % refers to the signal ratio)
In short: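 GR-bla HeLa cells carrying a GRE-driven beta-lactamase reporter received compound after 4 h plating, then dexamethasone (5 nM final). After 18 h at 37C, the FRET substrate was loaded for 2 h at room temperature and fluorescence read.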

[20] = qHTS assay for small molecule disruptors of the mitochondrial membrane potential (AID 720635); further: potency means the concentration at half of the fitted maximal effect
In short: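 Mitochondrial membrane potential tracked with Mito-MPS dye, red aggregates (ex 540/em 590 nm) against green monomers (ex 490/em 535 nm). Compound treatment 1 hr at 37C, dye 30 min in HepG2.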

Measured: Potency

CNC(=S)NC
not listed: [17] | [18] | [19] | [20]
inactive: all other assays above

CCCCCC=CCC=CCCCCCCCC(=O)OCC
not listed: [6] | [20]
inactive: all other assays above

C=CC(C)(O)CCCC(C)CCCC(C)CCCC(C)C (stereo not given)
not listed: [6] | [15] | [17] | [20]
inactive: all other assays above

c1ccc(COCc2ccccc2)cc1
not listed: [5]
inactive: all other assays above

CCOc1cc(N)c(Cl)cc1C(=O)NCC1CN(Cc2ccc(F)cc2)CCO1 (stereo not given)
not listed: [20]
inactive: all other assays above

N#C/C(=C1\SCC(c2ccccc2Cl)S1)n1ccnc1 (stereo not given)
not listed: [9] | [19] | [20]
inactive: all other assays above

CC(=O)Nc1ccccc1C
not listed: [6] | [20]
inactive: all other assays above

O=C(NCCCN1CCOCC1)c1ccc(Cl)cc1
not listed: [9] | [20]
inactive: all other assays above

Cc1ccccc1N1C(=O)c2cc(S(N)(=O)=O)c(Cl)cc2NC1C (stereo not given)
not listed: [17] | [20]
inactive: all other assays above

CCOC(=O)c1ccccc1C
not listed: [17] | [18] | [20]
inactive: all other assays above

CCC(C(=O)OCCN(CC)CC)c1ccccc1 (stereo not given)
not listed: [5]
inactive: all other assays above

CCCCC/C(=C\c1ccccc1)CO
active: [20] 30.3 µM
not listed: [5] | [15] | [16] | [19]
inactive: all other assays above

CC(C)(CCl)c1ccccc1
not listed: [9] | [16] | [17] | [18] | [19] | [20]
inactive: all other assays above

CN1C(=O)CC(C)(c2ccccc2)C1=O (stereo not given)
not listed: [6] | [20]
inactive: all other assays above

CCOC(=O)[C@@H](C)Oc1ccc(Oc2nc3ccc(Cl)cc3o2)cc1
not listed: [5] | [15] | [19]
inactive: all other assays above

From PubChem BioAssay (Tox21)
